An excerpt weighted towards active compounds, which were near 10% of everything screened.
JMJD2A Tudor – blocks the human JMJD2A Tudor domain | 390,000 compounds, 4.4% hits | AlphaScreen JMJD2A-Tudor / H3K4me3 peptide binding | Potency, µM (series often up to 114 µM), hits mostly inhibitors | O75164; note: nearly all actives have a fitted effect of over 50% in size
HP1b chromo inh – blocks HP1-beta chromodomain binding to methylated histone tails. 390,000 compounds, 0.56% hits. Potency, µM (doses to about 114 µM), hits mostly inhibitors. AlphaScreen HP1-beta / biotin-H3K9me3 peptide binding. P83916. AID 540317; note: nearly all actives have a fitted effect of over 70% in size
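Compound inhibition of the preformed complex between 50 nM HP1-beta and 50 nM biotinylated H3K9me3 peptide was read by AlphaScreen. Buffer was PBS pH 7.4 with 0.01% Tween-20. Incubations ran 30 min at room temperature, with 10 ug/mL donor/acceptor beads.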
G9a block – G9a (human) methyltransferase inhibition. Q96KQ7. G9a H3K9 monomethylation, AlphaScreen, 2 h. Potency, µM (top dose mostly 102 µM), hits mostly inhibitors. 350,000 compounds, 8.8% hits. AID 504332; note: nearly all actives have a fitted effect of over 75% in size
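Using a bead-based AlphaScreen, monomethylated H3K9 product from 2 h room-temperature reactions (G9a 20 nM, peptide 500 nM, SAM 20 uM) was detected with 0.5 ug/mL rabbit anti-H3K9me1 antibody.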
BAZ2B inh – BAZ2B (human) inhibition | AlphaScreen BAZ2B-H3K14Ac peptide displacement | Q9UIF8 | 360,000 compounds, 4.4% hits | Potency, µM (series often up to 114 µM), usual class: inhibitors | AID 504333; note: nearly all actives have a fitted effect of over 60% in size
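Inhibition is scored as reduced AlphaScreen emission. The BAZ2B/b-H3(5-23)K14Ac complex (50 nM each) in PBS pH 7.4, 0.01% Tween-20 meets compound (up to 110 uM) for 30 min at RT before bead addition.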
GLS inh – glutaminase GLS (human) inhibition | 410,000 compounds, 0.21% hits | GLS enzymatic activity, qHTS titration | O94925 | Potency, µM (top dose mostly 45.5 µM), actives largely listed as inhibitors
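Two-point fluorescence kinetic (t0, 30 min RT) for hKGA; glutamate detected via glutamate oxidase–HRP–Amplex Red. Substrate: 1 mM L-glutamine solution; buffer 45 mM KH2PO4, pH 8.2.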
Numbers stand for hits; i = inactive; ? = inconclusive; nt = not tested or not shown; ! = not active in a repeat; [ ] = remark or other dose. Calls come from the whole dose curve; as a rule, active = well fitted curve in the direction sought with a large enough effect; inconclusive = small, poorly fitted or top-dose-only effect, or another doubt; inactive = no such curve, though single readings can be large; an effect the other way counts as inactive or inconclusive.

SMILES | JMJD2A Tudor | HP1b chromo inh | G9a block | BAZ2B inh | GLS inh
O=C(/C=C\c1ccc(O)c(O)c1)O[C@@H]1C[C@](O)(C(=O)O)C[C@@H](O)[C@@H]1O | nt | nt | 0.35µM | nt | nt
O=C(CCNS(=O)(=O)c1cccs1)N1CCN(c2cccc(C(F)(F)F)c2)CC1 | i | i | i[2.33 µM] | i | i
CCNC(=S)N1CCN(Cc2ccc3c(c2)OCO3)CC1 | i | i | i | i | i
C=CCSC1=N/C(=C\c2ccc(C(=O)O)cc2)C(=O)S1 | i | i | 45µM | i | i
Cc1nc2ccc(S(=O)(=O)CCC(=O)Nc3ccc(F)cc3C)cc2s1 | 71µM | i | 4.5µM | i | i
COc1ccccc1C1CCN(c2ccc(CO)cc2[N+](=O)[O-])CC1 | 56µM | ? | 35µM | ? | i
Cc1ccc(NC(=O)CN2C(=O)c3cccnc3Sc3ccccc32)cc1C | i | i | i | i | i
CC(C)n1nc(C(=O)OCn2nnc3ccccc3c2=O)c2ccccc2c1=O | i | i | i | i | i
O=C(NC1CCCCC1)c1csnn1 | i | i | nt | nt | i
CCOc1ccccc1NC(=O)CN1C(=O)COc2ccc(S(=O)(=O)N3CCOCC3)cc21 | 16µM! | i | i | i | ?
CC(C)c1ccc(O)c(NC(=O)c2cccnc2)c1 | i | i | ? | i | i
Cc1cccc(Cn2cc3c(=O)n(CC(=O)Nc4ccc(C)c(F)c4)nc-3c3cc(F)ccc32)c1 | i | i | i | i | i
O=[N+]([O-])c1cc(C(F)(F)F)cc([N+](=O)[O-])c1NCCNC(=S)Nc1cccc(F)c1 | 40µM | i | ? | 18µM | i
COc1ccc(-c2csc3ncnc(N4CCN(c5cccc(OC)c5)CC4)c23)cc1 | i | i | nt | i | i
Cc1nc2sc(C(c3ccco3)N3CCN(c4cccc(Cl)c4)CC3)c(O)n2n1 (centres undefined) | ? | i | 13µM | ? | i
COc1cc(C=NNc2ccc(S(=O)(=O)Nc3ccccc3C(=O)O)cc2[N+](=O)[O-])ccc1O | 25.1µM | ? | nt | nt | i
COC(=O)c1ccccc1NC(=O)Cn1cc(S(=O)(=O)Cc2ccccc2F)c2ccccc21 | i | i | i | ? | i
Cc1ccc2oc(-c3ccc(Cl)c(NC(=O)c4ccc(OC(C)C)cc4)c3)nc2c1 | i | i | i | i | i
CC(=O)Nc1sc(N/N=C/c2ccc(N(C)C)cc2)nc1-c1ccc(C)cc1 | 45µM | ? | 8.9µM | 28µM | i
CCOc1ccc(-c2nnc(-c3ccc(OC)cc3)o2)cc1 | i | i | i | i | i
N#CC1=C(N)Nc2nc3ccccc3n2C1c1ccc(Cl)cc1 (centres undefined) | i | i | 0.631µM | i | i
COC(=O)c1ccc(CN2CCc3ccccc32)cc1 | 40µM | i | nt | ? | i
Cc1csc(=O)n1CC(=O)OCC(=O)NNC(=O)c1ccccc1 | i | i | i | i | i
O=C(CCCC(=O)OCC(F)(F)C(F)F)Nc1ccccc1F | i | i | i | i | i
COc1ccc(OC)c(CN2CCN(C(=O)c3cccc(S(=O)(=O)Nc4ccccc4OC)c3)CC2)c1 | i | i | i | ? | i
SMILES | JMJD2A Tudor | HP1b chromo inh | G9a block | BAZ2B inh | GLS inh
COc1cccc(/C=N/NC(=O)c2cc(-c3cccn3C)n[nH]2)c1 | i | ? | i | ? | i
CNc1nc(-c2c[nH]c3ccccc23)cs1 | 18µM | ? | 35µM | 35µM | i
CC1=CC(C)(C)NC(=S)N1c1cccc2cc(S(=O)(=O)O)ccc12 | ? | i | 25µM | i | 11µM
COc1cccc(C(=O)NNC(=S)NC2CCCCC2)c1 | i | i | i | i | i
O=C(Nc1ccccc1)c1cn(-c2ccccc2)nc1-c1ccccc1 | i | i | i | i | i
O=C(Nc1cc(S(=O)(=O)N2CCOCC2)ccc1N1CCOCC1)c1cccc(Cl)c1 | nt | nt | nt | nt | i
CN1C(=S)N(c2cccnc2)C(=O)/C1=C\c1ccc(N(C)C)cc1 | ? | i | ? | 11.2µM | i
c1ccc(-c2cnc(SCCN3CCOCC3)n2CC2CCCO2)cc1 (centres undefined) | 3.5µM | ? | 2.5µM | 20µM | i
CCCOc1ccc(C2c3c(-c4ccccc4O)n[nH]c3C(=O)N2CCc2ccccc2)cc1OCC (centres undefined) | i | i | i | i | i
Cc1nn(-c2ccccc2Cl)c(Cl)c1/C=N/Nc1cccc(C(=O)O)c1 | i | i | 8.9µM | ? | i
